The values below come from PubChem BioAssay.

Records with an inconclusive call do not appear. Activity calls are given as the source filed them.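 The calls were made as follows, unless noted: active = GFP signal, as percent of the solvent control, above the screen mean plus 3 SD, about 149; inconclusive = no reading because the compound's own fluorescence upset strain identification; inactive = the rest.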

In general, inhibition refers to the drop in the measured response relative to a control, in per cent.

A short description of test [1]: yeast TOR pathway RPL19A-GFP modulators, primary screen, cell-based, S. cerevisiae, multiplex flow cytometry (AID 1862; in the data active = percent of DMSO control GFP below about 86%;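 also: lower values mimic rapamycin by blocking the RPL19A rise seen in DMSO cells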). The settings on record: S. cerevisiae RPL19A-GFP strain, flow cytometry fluorescence, 3 h; at 10 µM; stronger effect = lower value. Background: Flow cytometry measures light scatter and fluorescence of single cells or particles in a stream.
Test [2] is described as follows: modulators of MEP2-GFP levels in yeast, primary screen, S. cerevisiae, multiplex flow cytometry (AID 1867;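 active = GFP response, as percent of the DMSO control, above the screen-wide mean plus 3 SD, about 139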;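 also: median GFP channel fluorescence of barcode-gated MEP2-GFP cells measured by flow cytometry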). The settings on record: S. cerevisiae MEP2-GFP strain, 3 h, at 10 µM, stronger effect = higher value, 100% means same as DMSO wells.
Test [3] in a line: modulators of CIT2-GFP expression in yeast, primary screen, S. cerevisiae, GFP fusion, multiplex flow cytometry (AID 1870;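 active = percent response above a set limit, the screen-wide mean plus 3 SD, cut at about 130% in these data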;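 also: barcoded CIT2-GFP strain pooled with four other GFP strains with rapamycin as positive control; median GFP fluorescence per well over plate mean of DMSO wells so 100% = DMSO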). The following applies: 3 h, at 10 µM, stronger effect = higher value.
The nature of test [4]: modulators of LAP4-GFP expression in yeast, primary screen, S. cerevisiae, multiplex flow cytometry (AID 1873). The settings on record: 3 h, at 10 µM, stronger effect = higher value.
Test [5] in a line: modulators of AGP1-GFP expression in yeast TOR pathway, primary screen, cell-based, multiplex flow cytometry, S. cerevisiae (AID 1887;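 active = GFP signal above the screen-wide mean plus 3 SD, that is over about 124.5% of the solvent control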;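 also: AGP1-GFP fusion strain of S. cerevisiae within a five-strain barcoded multiplex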). The settings on record: 3 h, at 10 µM, stronger effect = higher value.
A short description of test [6]: inhibitors of CD8+ T cell-vesicle binding, pilot screen, LFA-1/ICAM-1 modulator project, MLPCN validation set, flow cytometry (AID 2523;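 active = response below a set limit, under 55% cells CD8-positive and vesicle-bound, and CD8 cells' 90th-percentile brightness under 279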;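 as to vesicle binding response: mean PE anti-B7-1 fluorescence of CD8+ cells relative to row control; 100% = QL9-loaded vesicles with DMSO vehicle in the same plate row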). The following applies: 2C mouse CD8+ T cells, at 7 µM, stronger effect = lower value; double positive events: measured here: CD8+/vesicle+ event percentage.
For test [7], the target named is Integrin beta-1 (Homo sapiens) + Integrin alpha-4 (Homo sapiens) (UniProt P13612+P05556). Nature of the test: inhibition of HUTS-21 binding to VLA-4, pilot screen, VLA-4 allosteric modulator project, U937 cells, HUTS-21 mAb, flow cytometry, validation set (AID 2674;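 active = inhibition above 50%, about 3 SD of the validation set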;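 also: antibody binding induced by the VLA-4 ligand LDV present at three times its Kd; 0% = LDV ligand with antibody and no compound and 100% = antibody without LDV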). The following applies: HUTS-21 LIBS mAb binding, at 6.7 µM, stronger effect = higher value, binding induced by LDV ligand.

A short description of test [8]: superoxide lowering in aged yeast cells, pilot screen, validation compound set (AID 2706;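 active = superoxide response below 65% of plate, a cut near 3 SD across the whole screen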;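 also: yeast exposed to compound for one week at 30 degrees C before staining; 100% = mean of all compound wells on the same plate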). The settings on record: S. cerevisiae aging, superoxide DHE fluorescence; at 10 µM; stronger effect = lower value.
For test [9], the target named is Beta-adrenergic receptor kinase 1 (Homo sapiens) (UniProt P25098). In words: GRK2 binders displacing RNA aptamer, biochemical, validation, human GRK2, bead flow cytometry (AID 488806;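 active = aptamer binding inhibition above 30%, about 3 SD of noise from non-fluorescent compounds; inactive = inhibition at or below 30%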). The settings on record: bead-bound GRK2, FAM-aptamer displacement, at 10 µM, stronger effect = higher value.
The target of test [10] is Beta-2 adrenergic receptor (Homo sapiens) (UniProt P07550). In words: beta2AR agonists driving receptor internalization, pilot screen, cell-based, FAP fluorogen, flow cytometry, validation set (AID 504459;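 active = percent response above 42, roughly 3 SD of non-fluorescent test compounds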;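 also: agonist-driven loss of surface beta2AR via internalization measured by FAP dye flow cytometry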). The settings on record: Am2.2-beta2AR cells, FAP surface receptor flow cytometry; at 10 µM; stronger effect = higher value.
The target of test [11] is AP-2 complex subunit beta (Homo sapiens) (UniProt P63010). In words: inhibitors of arrestin peptide binding to AP2, pilot screen, biochemical, validation set, GST-AP2 beads, flow cytometry (AID 504541;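 active = inhibition above 54%, about 3 SD of non-fluorescent compounds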;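 also: AP2 carries R879A mutation and is captured from E. coli lysate; bead-bound FITC arrestin peptide fluorescence measuring arrestin peptide binding to AP2; 0% = DMSO wells and 100% = excess unlabeled arrestin peptide control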). The settings on record: FITC arrestin peptide, at 10 µM, stronger effect = higher value, AP2 beta2 appendage fragment, R879A mutant.
Test [12] can be described thus: yeast V-ATPase proton transport modulators, S. cerevisiae, pHLuorin, HTS validation (AID 504600; in the data active = response above about 15%;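 also: plate controls were DMSO for no effect and reference compound for full effect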). The following applies: S. cerevisiae pHLuorin cytosolic pH, at 10 µM, stronger effect = higher value.
For test [13], the system named is anti-desmoglein-3 scFv antibody binding to human DSG3. In words: inhibitors of anti-DSG3 scFv binding to DSG3, pilot screen, biochemical, validation compound set, bead-based, flow cytometry (AID 588368;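 active = binding below the plate cutoff, the plate median minus 3 SD, with a reading above zero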;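 also: signal is the median channel fluorescence of bead-bound GFP antibody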). The following applies: Protein G beads, DSG3-Fc, scFv-GFP binding, at 10 µM, stronger effect = lower value.
Test [14] in a line: inhibitors of fungal efflux pumps CDR1, CDR2, MDR1, pilot screen, validation compound set, multiplex, phenotypic (AID 588506;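 active = efflux inhibition above 0.42, the validation set average plus 4 SD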;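 also: Nile Red retained in cells so higher fluorescence means more efflux inhibition; 0 = negative control wells and 1 = enniatin B 25 µM full block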). The settings on record: S. cerevisiae pump-expressing triplex, Nile Red efflux flow cytometry; at 10 µM; stronger effect = higher value; the pumps come from Candida albicans.
Test [15] concerns the target ATP-binding cassette sub-family B member 6 (Homo sapiens) (UniProt Q9NP58). Nature of the test: ABCB6 transporter inhibitors, pilot screen, K562-ABCB6 cells, flow cytometry, validation set (AID 588550;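 active = inhibition above the screen-wide mean plus 3 SD, about 51%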;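 also: 0% = DMSO wells and 100% = benzethonium chloride 70 µM positive control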). The settings on record: K562-ABCB6 porphyrin accumulation, 1 h, at 10 µM, stronger effect = higher value.
Test [16] in a line: promoters of myeloid differentiation in arrested cells, primary screen, cell-based, GFP/MAC1 double positive, flow cytometry, validation set (AID 588685;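 active = differentiation response of at least 50%, scaled between solvent and reference control, from cells with both markers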;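 also: compound exposure lasts four days before antibody staining and flow analysis; 0% = DMSO wells and 100% = 5 µM fulvestrant positive control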). The settings on record: ER-HoxA9 marrow cells, stronger effect = higher value, normalized: vehicle 0, fulvestrant 100.

Sequence of Beta-adrenergic receptor kinase 1 (Homo sapiens) (P25098 whole entry, looked up): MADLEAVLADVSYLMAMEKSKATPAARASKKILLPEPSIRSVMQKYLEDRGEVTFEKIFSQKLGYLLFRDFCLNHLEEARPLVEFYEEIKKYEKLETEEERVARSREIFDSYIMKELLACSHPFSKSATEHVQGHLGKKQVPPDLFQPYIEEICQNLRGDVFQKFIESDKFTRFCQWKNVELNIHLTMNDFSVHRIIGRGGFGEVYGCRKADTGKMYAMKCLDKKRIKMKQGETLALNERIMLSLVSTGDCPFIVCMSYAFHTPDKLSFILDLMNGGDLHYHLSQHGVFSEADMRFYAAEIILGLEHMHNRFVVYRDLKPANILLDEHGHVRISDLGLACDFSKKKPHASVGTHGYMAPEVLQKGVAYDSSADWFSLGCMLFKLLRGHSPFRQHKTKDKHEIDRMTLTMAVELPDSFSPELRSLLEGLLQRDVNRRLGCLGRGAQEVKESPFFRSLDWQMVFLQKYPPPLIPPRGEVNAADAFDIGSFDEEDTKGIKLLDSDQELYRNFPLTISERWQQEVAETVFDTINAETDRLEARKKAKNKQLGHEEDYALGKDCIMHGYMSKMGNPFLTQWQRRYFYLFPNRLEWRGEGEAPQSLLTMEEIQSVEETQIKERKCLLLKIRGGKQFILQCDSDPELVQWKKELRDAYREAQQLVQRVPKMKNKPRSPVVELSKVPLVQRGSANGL
Sequence of Beta-2 adrenergic receptor (Homo sapiens) (P07550 whole entry, looked up): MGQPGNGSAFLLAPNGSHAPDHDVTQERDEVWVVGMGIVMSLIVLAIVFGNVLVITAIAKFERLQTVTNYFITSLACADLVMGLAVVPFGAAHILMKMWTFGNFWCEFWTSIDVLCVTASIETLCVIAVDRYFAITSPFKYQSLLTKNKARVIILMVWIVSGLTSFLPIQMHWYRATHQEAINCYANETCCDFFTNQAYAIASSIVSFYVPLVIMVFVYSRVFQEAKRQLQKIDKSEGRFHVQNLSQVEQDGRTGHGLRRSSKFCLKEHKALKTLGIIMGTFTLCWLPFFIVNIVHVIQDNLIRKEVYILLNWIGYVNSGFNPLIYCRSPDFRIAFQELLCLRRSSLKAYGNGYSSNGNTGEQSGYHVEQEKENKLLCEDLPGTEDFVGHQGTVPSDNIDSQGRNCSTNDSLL
Sequence of ATP-binding cassette sub-family B member 6 (Homo sapiens) (Q9NP58 whole entry, looked up): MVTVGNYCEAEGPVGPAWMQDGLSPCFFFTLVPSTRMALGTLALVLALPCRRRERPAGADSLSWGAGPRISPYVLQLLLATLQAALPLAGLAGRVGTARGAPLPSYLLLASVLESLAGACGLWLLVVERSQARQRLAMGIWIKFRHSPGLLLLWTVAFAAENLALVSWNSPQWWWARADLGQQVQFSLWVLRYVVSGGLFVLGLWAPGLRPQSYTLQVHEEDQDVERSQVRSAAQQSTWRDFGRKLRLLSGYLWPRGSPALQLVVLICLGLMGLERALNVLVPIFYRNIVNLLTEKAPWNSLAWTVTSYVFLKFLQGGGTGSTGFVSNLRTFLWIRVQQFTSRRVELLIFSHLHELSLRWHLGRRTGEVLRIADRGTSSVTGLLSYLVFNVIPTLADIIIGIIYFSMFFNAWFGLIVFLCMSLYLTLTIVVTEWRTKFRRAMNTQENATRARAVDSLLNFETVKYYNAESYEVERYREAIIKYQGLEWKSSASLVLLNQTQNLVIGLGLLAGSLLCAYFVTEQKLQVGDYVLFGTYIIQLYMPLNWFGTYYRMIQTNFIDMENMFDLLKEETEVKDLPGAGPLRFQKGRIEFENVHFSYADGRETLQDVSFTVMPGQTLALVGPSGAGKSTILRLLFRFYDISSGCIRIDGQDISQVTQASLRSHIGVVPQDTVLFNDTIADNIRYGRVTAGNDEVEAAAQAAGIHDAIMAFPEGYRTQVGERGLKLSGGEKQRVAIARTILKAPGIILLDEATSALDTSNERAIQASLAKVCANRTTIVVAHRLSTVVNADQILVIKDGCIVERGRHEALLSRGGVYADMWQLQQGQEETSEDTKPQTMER
Sequence of Integrin beta-1 (Homo sapiens) + Integrin alpha-4 (Homo sapiens) (P05556 whole entry, looked up): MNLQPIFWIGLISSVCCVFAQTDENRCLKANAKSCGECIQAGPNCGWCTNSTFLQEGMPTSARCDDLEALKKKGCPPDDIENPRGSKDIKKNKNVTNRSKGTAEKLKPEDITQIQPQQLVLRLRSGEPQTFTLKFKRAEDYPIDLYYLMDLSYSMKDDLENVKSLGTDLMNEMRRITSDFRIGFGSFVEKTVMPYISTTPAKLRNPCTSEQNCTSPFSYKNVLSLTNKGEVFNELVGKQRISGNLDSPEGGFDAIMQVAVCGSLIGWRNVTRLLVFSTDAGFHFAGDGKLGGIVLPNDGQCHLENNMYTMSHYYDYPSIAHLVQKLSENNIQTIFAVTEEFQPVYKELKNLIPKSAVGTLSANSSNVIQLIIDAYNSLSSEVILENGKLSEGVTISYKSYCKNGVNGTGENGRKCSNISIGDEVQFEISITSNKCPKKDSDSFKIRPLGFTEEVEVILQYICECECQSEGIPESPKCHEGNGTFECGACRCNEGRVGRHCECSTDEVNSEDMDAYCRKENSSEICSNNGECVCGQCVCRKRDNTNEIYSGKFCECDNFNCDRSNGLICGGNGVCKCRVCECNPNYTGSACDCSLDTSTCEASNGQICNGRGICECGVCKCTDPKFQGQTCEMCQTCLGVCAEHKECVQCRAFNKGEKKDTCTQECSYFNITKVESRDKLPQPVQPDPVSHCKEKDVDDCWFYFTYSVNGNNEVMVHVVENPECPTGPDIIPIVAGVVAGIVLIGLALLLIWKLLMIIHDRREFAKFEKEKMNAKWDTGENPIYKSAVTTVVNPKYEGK
Sequence of Integrin beta-1 (Homo sapiens) + Integrin alpha-4 (Homo sapiens) (P13612 whole entry, looked up): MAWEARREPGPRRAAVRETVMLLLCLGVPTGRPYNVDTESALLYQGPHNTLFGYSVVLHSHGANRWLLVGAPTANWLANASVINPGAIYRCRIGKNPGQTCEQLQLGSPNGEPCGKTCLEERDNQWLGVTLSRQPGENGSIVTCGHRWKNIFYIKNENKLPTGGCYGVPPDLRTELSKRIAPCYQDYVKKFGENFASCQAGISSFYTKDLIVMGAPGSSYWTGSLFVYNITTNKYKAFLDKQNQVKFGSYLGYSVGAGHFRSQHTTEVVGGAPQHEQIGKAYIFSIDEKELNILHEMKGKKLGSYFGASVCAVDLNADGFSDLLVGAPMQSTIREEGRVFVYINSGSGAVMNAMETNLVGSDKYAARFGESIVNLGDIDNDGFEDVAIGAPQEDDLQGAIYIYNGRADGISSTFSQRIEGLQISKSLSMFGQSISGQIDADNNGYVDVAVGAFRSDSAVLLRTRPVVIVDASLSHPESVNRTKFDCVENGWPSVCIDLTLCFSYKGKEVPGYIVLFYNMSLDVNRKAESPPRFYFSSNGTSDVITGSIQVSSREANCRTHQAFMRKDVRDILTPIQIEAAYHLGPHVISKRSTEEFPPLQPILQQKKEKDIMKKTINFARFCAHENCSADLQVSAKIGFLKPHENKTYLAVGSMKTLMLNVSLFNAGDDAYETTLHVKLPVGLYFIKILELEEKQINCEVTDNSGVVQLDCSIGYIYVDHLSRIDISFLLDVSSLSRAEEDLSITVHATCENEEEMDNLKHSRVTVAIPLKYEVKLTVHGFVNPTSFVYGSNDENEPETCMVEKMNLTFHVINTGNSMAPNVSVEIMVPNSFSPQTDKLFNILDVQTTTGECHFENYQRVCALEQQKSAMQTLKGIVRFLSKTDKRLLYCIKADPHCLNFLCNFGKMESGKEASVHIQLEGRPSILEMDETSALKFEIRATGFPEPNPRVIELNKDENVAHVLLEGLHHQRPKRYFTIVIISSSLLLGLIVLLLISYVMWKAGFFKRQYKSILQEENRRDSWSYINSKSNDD
Sequence of AP-2 complex subunit beta (Homo sapiens) (P63010 whole entry, looked up, the tested form may be a part, one chain of several): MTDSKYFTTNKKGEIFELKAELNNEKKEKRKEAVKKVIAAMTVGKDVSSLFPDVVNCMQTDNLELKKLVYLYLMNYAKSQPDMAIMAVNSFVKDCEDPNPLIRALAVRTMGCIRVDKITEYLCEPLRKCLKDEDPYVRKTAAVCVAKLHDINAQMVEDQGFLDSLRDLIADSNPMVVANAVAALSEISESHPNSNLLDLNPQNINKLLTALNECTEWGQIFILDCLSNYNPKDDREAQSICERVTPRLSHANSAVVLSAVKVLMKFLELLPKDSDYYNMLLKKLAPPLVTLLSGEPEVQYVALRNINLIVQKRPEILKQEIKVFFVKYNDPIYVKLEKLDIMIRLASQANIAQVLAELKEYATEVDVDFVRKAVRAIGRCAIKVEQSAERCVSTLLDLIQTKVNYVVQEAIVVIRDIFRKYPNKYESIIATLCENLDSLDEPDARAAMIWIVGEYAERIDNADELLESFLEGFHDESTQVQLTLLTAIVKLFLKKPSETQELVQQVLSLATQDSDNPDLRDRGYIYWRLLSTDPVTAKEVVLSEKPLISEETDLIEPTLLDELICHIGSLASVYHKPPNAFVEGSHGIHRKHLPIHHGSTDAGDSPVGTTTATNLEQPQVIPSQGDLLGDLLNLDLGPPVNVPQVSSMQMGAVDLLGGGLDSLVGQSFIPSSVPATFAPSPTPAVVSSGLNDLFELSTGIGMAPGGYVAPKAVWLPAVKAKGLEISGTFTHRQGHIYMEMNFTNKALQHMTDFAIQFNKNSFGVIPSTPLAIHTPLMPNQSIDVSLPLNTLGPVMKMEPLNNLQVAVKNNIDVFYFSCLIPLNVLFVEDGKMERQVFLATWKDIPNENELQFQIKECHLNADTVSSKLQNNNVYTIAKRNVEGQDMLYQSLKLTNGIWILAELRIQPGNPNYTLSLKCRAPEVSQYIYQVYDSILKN

Turning to `CCOC(=O)c1ccc(N2C(=O)C(CC(=O)NC)N(CCc3ccc(OC)c(OC)c3)C2=S)cc1` (stereo not given), in [1], the percent of DMSO control GFP was 103% (inactive). Further, the GFP response vs DMSO in [2] was 99.9% (inactive); in [4], 104% (inactive). The percent response of DMSO control in test [3] was 101% (inactive). The GFP response, % of DMSO in test [5] was 98.8% (inactive). Also, in [6], the double positive events came out at 59.4%. The vesicle binding response in test [6] is 248% (inactive). Also, the inhibition is 6.85% (inactive) in test [7], -11.1% (inactive) in test [11] and 4% (inactive) in test [15]. Moreover, the superoxide response (% of plate) in test [8] was 113% (inactive). In test [9], the aptamer binding inhibition was 5% (inactive). In addition, the response in [10] was 5.49% (inactive); in test [12], 0.17% (inactive). Besides, the binding (% of control) in [13] is 103% (inactive). The efflux inhibition (fraction of control) in test [14] is 0.26 (inactive). Further, in test [16], the differentiation response was -1.12% (inactive).
`CC(C)=CCC(C)(C)/C=N/NC(N)=O`: the percent of DMSO control GFP in [1] is 101% (inactive). The GFP response vs DMSO in test [2] is 102% (inactive); in test [4], 109% (inactive). For the same compound, in [3], the percent response of DMSO control was 98.3% (inactive). The GFP response, % of DMSO in test [5] was 111% (inactive). Also, the double positive events in test [6] was determined as 59.7%. Also, the vesicle binding response in [6] is 464% (inactive). In addition, the inhibition in test [7] was 14.2% (inactive); in [11] it was -2.34% (inactive); in test [15], 4% (inactive). In addition, in test [8], the superoxide response (% of plate) was 97.9% (inactive). The aptamer binding inhibition in [9] was 4% (inactive). The response in test [10] was -21.9% (inactive); in [12] it was 1.02% (inactive). The binding (% of control) in test [13] is 100% (inactive). In addition, the efflux inhibition (fraction of control) in test [14] was 0 (inactive). In [16], the differentiation response is 5.85% (inactive).
Turning to `CN(C)c1ccc(Nc2c3c4c(cccc4n(C)c2=O)C(=O)c2ccccc2-3)cc1`, the percent of DMSO control GFP in test [1] is 99.3% (inactive). Besides, the GFP response vs DMSO in test [2] was 108% (inactive); in [4], 126% (inactive). In test [3], the percent response of DMSO control is 111% (inactive). The GFP response, % of DMSO in test [5] was 108% (inactive). Further, the double positive events in test [6] worked out at 60.5%. Also, the vesicle binding response in [6] was 195% (inactive). In addition, the inhibition in test [7] was -0.27% (inactive); in [11], 16.7% (inactive); in test [15], 3% (inactive). In [8], the superoxide response (% of plate) was 71% (inactive). For the same compound, in test [9], the aptamer binding inhibition was 0% (inactive). The response in test [10] was -25.2% (inactive); in test [12] it was -0.9% (inactive). Besides, the binding (% of control) in test [13] is 93.8% (inactive). Further, the efflux inhibition (fraction of control) in [14] is -0.17 (inactive). In addition, the differentiation response in test [16] is -9.91% (inactive).
As to `CCN(CC)c1ccc(C2=NNC(=O)CC2C)cc1[N+](=O)[O-]` (stereo not given), the percent of DMSO control GFP in test [1] was 97.4% (inactive). For the same compound, the values for the GFP response vs DMSO in test [2] and in [4] were 102% (inactive) and 119% (inactive), respectively. In test [3], the percent response of DMSO control is 95.8% (inactive). In test [5], the GFP response, % of DMSO is 105% (inactive). Also, the double positive events in test [6] came to 60.7%. In addition, in test [6], the vesicle binding response is 189% (inactive). Also, the inhibition in [7] is -15.4% (inactive); in test [11], -4.02% (inactive); in test [15], -22% (inactive). Besides, in [8], the superoxide response (% of plate) is 110% (inactive). Moreover, the aptamer binding inhibition in [9] was 3% (inactive). The response in test [10] was 0.9% (inactive); in [12] it was -0.46% (inactive). Further, the binding (% of control) in test [13] was 98.9% (inactive). Further, the efflux inhibition (fraction of control) in [14] is -0.21 (inactive). The differentiation response in test [16] was -4% (inactive).
As for `CC(=O)Oc1c2occc2cc2ccc(=O)oc12`, the percent of DMSO control GFP in [1] was 98.4% (inactive). For the same compound, the GFP response vs DMSO in test [2] is 103% (inactive); in test [4], 114% (inactive). Also, the percent response of DMSO control in test [3] was 87.2% (inactive). Further, the GFP response, % of DMSO in [5] was 98.9% (inactive). In test [6], the double positive events amounted to 57.9%. The vesicle binding response in [6] is 140% (inactive). Moreover, the inhibition in [7] was -11.3% (inactive); in [11], 7.26% (inactive); in test [15], 8% (inactive). Besides, the superoxide response (% of plate) in [8] was 101% (inactive). The aptamer binding inhibition in test [9] is 3% (inactive). Besides, the response was 9.55% (inactive) in test [10] and -2.03% (inactive) in test [12]. Also, the binding (% of control) in test [13] is 101% (inactive). In addition, the efflux inhibition (fraction of control) in [14] was 0.51 (active). Also, the differentiation response in test [16] was 10.4% (inactive).
